# Assay outcomes from PubChem.
# A selection: hits, their analogues and other compounds. The true share with any hit is near 1.1%.
# VCAM1 TNFa inh – reduces TNF alpha induced VCAM1 expression in HUVEC. HUVEC TNFa-induced VCAM-1 immunofluorescence, high-content imaging. actives 0.48% (n = 95,000). AID 802. inhibition, % at 2 µM;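 active means inhibition above the batch mean plus 3 SD, with images confirmed as a hit by eye, cut at about 37% in these data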;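 further: 0% = TNF-stimulated DMSO wells and 100% = unstimulated control wells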
# TNFa cytotox – HUVEC cytotoxicity counter-screen, TNF alpha stimulated; actives 0.17% (n = 93,000); HUVEC TNFalpha-stimulated, Hoechst cell count, imaging; cell count reduction, % at 2 µM; AID 848;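 active means cell count reduction exceeding the screen mean by over 5 SD, scaled to untreated wells per plate, cut at about 78% in these data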;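 further: cells counted after 24 h of TNF alpha exposure following the 1 h pretreatment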
# F-actin modifier – cytoskeleton assembly modification; HUVEC TNFa F-actin phalloidin imaging, high content; inhibition, % at 2 µM; actives 0.18% (n = 91,000); AID 836;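 active means inhibition above the batch mean plus 3 SD and confirmed as a hit by visual image inspection, cut at about 30% in these data, passing the limit was not always enough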
# E-sel TNF inh – TNF alpha driven E-selectin expression inhibition | HUVEC TNFa-induced E-selectin immunofluorescence, high content | AID 1246 | inhibition, % at 2 µM | actives 0.71% (n = 120,000);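 active means inhibition above the batch mean plus 3 SD, and confirmed as a hit on visual image review, cut at about 43% in these data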;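 further: 0% = TNF-stimulated DMSO wells and 100% = unstimulated control wells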
# Numbers without * were called inactive; ? = inconclusive; · = no result given.
SMILES,VCAM1 TNFa inh,TNFa cytotox,F-actin modifier,E-sel TNF inh
CC(NC(=O)COC(=O)Cc1ccsc1)c1ccccc1 (stereo not given),·,·,·,20
Clc1ccc(-n2ncc3c(NCc4ccco4)ncnc32)cc1,·,·,·,-22
O=C1C2CCCN2C(c2ccccc2)N1c1cccc(Cl)c1 (stereo not given),3,5,-13,5
CCCCn1c2nc3ccccc3nc2c2c(=O)n(-c3ccccc3)cnc21,·,·,·,92*
COc1ccc(C(=O)C(CN2CCOCC2)c2ccccc2)cc1 (stereo not given),51*,0,·,-24
C=CCn1c(SCCOc2ccc(OC)cc2)nnc1C(C)NC(=O)c1ccc(OC)cc1 (stereo not given),-18,38,-25,11
Cc1ccc(S(=O)(=O)Nc2cc(C(=O)Nc3cc(C)cc(C)c3)ccc2Cl)cc1,-12,2,8,40
Cc1ccc2nc(SCC(=O)Nc3cc(C(F)(F)F)ccc3N3CCOCC3)[nH]c2c1,91*,54,10,-23
O=C(NCc1cccnc1)Nc1cccc(NC(=O)NCc2cccnc2)c1,·,·,·,-27
CC(/C=N/NC(=O)c1n[nH]c2c1CCC2)=C\c1ccccc1,67*,70,-10,36
COC(=O)c1cc(Br)c(=O)n(Cc2cccnc2)c1,9,-8,-14,-1
Cn1c(=O)cc(SCC(=O)NCCCN2CCOCC2)c2ccccc21,22,-1,5,·
O=C(NCCN1CCOCC1)c1ccc(-c2ccccc2)cc1,2,-22,4,-27
CCN(CC)C(=O)CN(c1ccc(Cl)cc1)S(=O)(=O)c1ccccc1,?,100*,?,-12
COc1ccc(-n2c(COc3ccc(C)cc3)nnc2SCC(N)=O)cc1,7,-15,3,·
CCOc1ccc(C(=O)N2CCSC2=S)cc1,0,-8,12,7
O=C(COC(=O)/C=C/c1ccc(Cl)cc1Cl)NCc1ccco1,·,·,·,-14
CCCc1[nH]nc2c1C(c1cccnc1)C(C#N)=C(N)O2 (stereo not given),87*,82*,-64,·
Cc1cc(C)c(C#N)c(=N)o1,-3,10,19,62*
COc1ccc(Br)cc1CN(C)CC(=O)Nc1c(Cl)cccc1Cl,·,·,·,68*
CCN(CC)c1ccc2c(Cl)c(Br)c(=O)oc2c1,16,-23,28,96*
Cc1ccc(NC(=O)/C=C/c2ccc3c(c2)OCO3)cc1S(=O)(=O)N1CCOCC1,·,·,·,-5
CC1(C)Cc2c(oc3ncn4ncnc4c23)CO1,?,97*,·,·
CSc1nc2nccc(-c3ccc(-c4ccccc4)cc3)n2n1,2,-9,-1,10
Cc1cc(C(=O)CN2C(=O)NC(c3ccccc3)(c3ccccc3)C2=O)c(C)n1Cc1ccco1,0,5,27,74*
SMILES,VCAM1 TNFa inh,TNFa cytotox,F-actin modifier,E-sel TNF inh
CC(CN1CCCCC1)OC(=O)C(C)(c1ccccc1)c1ccccc1 (stereo not given),1,-14,0,4
CNC(=O)COc1ncnc2scc(-c3ccc(F)cc3)c12,·,·,·,39
CCC(=O)N1CCc2cc(S(=O)(=O)NC(C(=O)NC3CCCc4ccccc43)C(C)C)ccc21 (stereo not given),·,·,·,17
Cc1cc(C)n(-c2nc3ccccc3nc2N2CCN(C(=O)c3ccc(Cl)cc3)CC2)n1,92*,·,18,-16
O=C(N/N=C/C=C/c1ccccc1)c1n[nH]c2c1CCC2,68*,25,18,10
O=c1c2cccnc2[nH]c(=S)n1CCCN1CCN(c2ccc(F)cc2)CC1,-13,-14,-26,100*
CCNc1nc(NCC)n2c(SCc3ccc(F)cc3)nnc2n1,91*,88*,-37,10
C/C(Cn1nnc2ccccc21)=N\NC(=O)c1ccc(Br)cc1,·,·,·,-2
Cc1n[nH]c(=O)nc1NCc1ccccc1,89*,77,-6,·
O=[N+]([O-])/C=C\c1ccc(N2CCCC2)c(F)c1,·,·,·,20
COc1ccc2c(Cl)c(C(=O)N/N=C/c3c(C)[nH]c4ccccc34)sc2c1,·,·,·,-10
Cc1nn(S(=O)(=O)c2cccs2)c(C)c1Sc1ccc([N+](=O)[O-])cc1,6,-50,1,-76
CCOc1cc(NC(=O)c2ccco2)c(OCC)cc1NC(=O)CCC(=O)NCc1cccnc1,?,100*,?,11
CCOC(=O)c1ccc(NC(=O)CCNc2c(N3CCCC3)c(=O)c2=O)cc1,70*,-1,-14,3
Cc1nc2ncnn2c(C)c1CCC(=O)NCc1ccccc1,14,-26,-15,62*
COc1ccc(CNC(=O)CCc2c(C)nc3ncnn3c2C)cc1,-2,-10,-24,·
COc1ccc(-n2nc([N+](=O)[O-])c(=NCCc3ccc(Cl)cc3)n2O)cc1,4,2,15,55*
CCOc1cc(NC(=O)c2ccco2)c(OCC)cc1NC(=O)Cc1cccc(OC)c1,15,17,15,-12
Cc1cccc2cc(C#N)c(SCC(=O)N3CC(=O)Nc4ccccc43)nc12,94*,60,-19,33
CC1CCCCC1NCC(=O)NCc1ccc(F)cc1 (stereo not given),·,·,·,-19
O=C(O)C1CCCCC1C(=O)Nc1cc(Cl)ccc1Cl (stereo not given),10,54,37*,-34
CCN(CC)S(=O)(=O)c1ccc2[nH]c(=O)cc(C(=O)Nc3cccc(C(C)=O)c3)c2c1,·,·,·,68*
COc1ccccc1CNC(=O)/C=C/c1ccc(S(=O)(=O)N2CCOCC2)cc1,·,·,·,2
Cc1noc(C)c1COc1ccc(C(=O)OCC(=O)NCCN2C(=O)CSC2=O)cc1,·,·,·,-40
COc1ccc(OCCN2C(=O)NC(C)(c3ccc(C)cc3)C2=O)cc1 (stereo not given),10,37,15,6
SMILES,VCAM1 TNFa inh,TNFa cytotox,F-actin modifier,E-sel TNF inh
O=[N+]([O-])c1ccccc1S(=O)(=O)NCc1cccnc1,·,·,·,-19
O=C(NCc1ccco1)C(c1ccc(F)cc1)N(C(=O)Cc1cccs1)c1cccnc1 (stereo not given),·,·,·,-11
Cn1c(=O)[nH]c(=O)c2c1nc(CN1CCN(Cc3ccccc3)CC1)n2CC(N)=O,·,·,·,50*
COc1ccc(NC(=O)N(CCCN2CCOCC2)Cc2cccnc2)c(OC)c1,14,-1,-7,61*
COc1ccc(NS(=O)(=O)c2cc(C)ccc2NC(=O)c2cc(C)oc2C)cc1,44*,32,-59,2
CCOC(=O)CN1N=C(c2ccc(Cl)s2)CSC1=O,·,·,·,53
Cc1ccc2oc(=O)n(CCCOc3ccccc3)c2c1,-11,16,14,68*
COc1cc2c(O)c3c(c(-c4ccc5c(c4)OCO5)c2cc1OC)C(=O)OC3,91*,64,-56,·
CCS(=O)(=O)c1ccc2oc(Nc3cc(C)cc(C)c3)nc2c1,4,3,-11,-12
Cc1nn(CCOc2cccc(Br)c2)c(C)c1[N+](=O)[O-],·,·,·,-7
N/C(Cc1cccc2ccccc12)=N\OC(=O)c1ccc2c(c1)OCO2,·,·,·,83*
COc1ccc(Cl)cc1C(=O)NNC1CC(=O)N(Cc2ccc(Cl)cc2)C1=O (stereo not given),·,·,·,-3
COc1ccc(CN2CCN(CCc3ccccc3)C(CCO)C2)c(O)c1 (stereo not given),·,·,·,-11
COc1cc(NC(=O)CN2CCCCC2)c(C)cc1[N+](=O)[O-],·,·,·,-23
